About 83,000 compounds went through this panel and 20% of them were active in at least one assay; those are over-represented in the sample as a whole.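 Assay: single dose, 48 h. Readout: percent growth (0 = no net growth; negative = cell death). Active: <10.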 Calls of active or inactive are those of the source.
What was measured:
Experiment in all cases: NCI-60 one-dose screen, 48 h (100 = growth as untreated, 0 = no growth, -100 = all killed)
Details in all cases: 10 µM unless noted
HCT-15 colon = tested on: HCT-15 colon
HT29 colon = tested on: HT29 colon
SNB-75 CNS = tested on: SNB-75 CNS
SNB-19 CNS = tested on: SNB-19 CNS
U251 CNS = tested on: U251 CNS
PC-3 prostate = tested on: PC-3 prostate
SK-MEL-5 melanoma = tested on: SK-MEL-5 melanoma
UACC-62 melanoma = tested on: UACC-62 melanoma
LOX IMVI melanoma = tested on: LOX IMVI melanoma
SK-MEL-28 melanoma = tested on: SK-MEL-28 melanoma
EKVX NSCLC = tested on: EKVX NSCLC
SN12C renal = tested on: SN12C renal
UO-31 renal = tested on: UO-31 renal
TK-10 renal = tested on: TK-10 renal
ACHN renal = tested on: ACHN renal
CAKI-1 renal = tested on: CAKI-1 renal
A498 renal = tested on: A498 renal
CCRF-CEM leukemia = tested on: CCRF-CEM leukemia
MOLT-4 leukemia = tested on: MOLT-4 leukemia

Measured: growth

CN1CC[C@H](c2c(O)cc(O)c3c(=O)cc(-c4ccccc4Cl)oc23)[C@H](O)C1
inactive: SNB-19 CNS 10.1% | SN12C renal 10.4% | CAKI-1 renal 10.1% | CCRF-CEM leukemia 10.2%
active: HCT-15 colon 4.15% | HT29 colon -19.8% | SNB-75 CNS -59.7% | U251 CNS 5.78% | PC-3 prostate -4.62% | SK-MEL-5 melanoma -19% | UACC-62 melanoma -49.6% | LOX IMVI melanoma 4.81% | SK-MEL-28 melanoma -29.4% | EKVX NSCLC 0.266% | UO-31 renal -14.1% | TK-10 renal -0.739% | ACHN renal 4.43% | A498 renal -54.2% | MOLT-4 leukemia 1.35%

c1cn2cc(-c3ccc4cn[nH]c4c3)nc(Nc3ccc(N4CCOCC4)cc3)c2n1
active: SNB-75 CNS -3.9%
inactive: HCT-15 colon 66.5% | HT29 colon 32.7% | SNB-19 CNS 50.3% | U251 CNS 41.5% | PC-3 prostate 43.3% | SK-MEL-5 melanoma 71.4% | UACC-62 melanoma 53.3% | LOX IMVI melanoma 56.4% | SK-MEL-28 melanoma 63% | EKVX NSCLC 83.9% | SN12C renal 41.3% | UO-31 renal 65.1% | TK-10 renal 76.1% | ACHN renal 39% | CAKI-1 renal 39.4% | A498 renal 68.7% | CCRF-CEM leukemia 66.9% | MOLT-4 leukemia 61.8%

C=CC(=O)N1CCC[C@H](n2c(=O)n(-c3ccc(Oc4ccccc4)cc3)c3c(N)ncnc32)C1
inactive: HCT-15 colon 98.3% | HT29 colon 68.9% | SNB-75 CNS 113% | SNB-19 CNS 79.1% | U251 CNS 89.2% | PC-3 prostate 87.9% | SK-MEL-5 melanoma 94.1% | UACC-62 melanoma 81.2% | LOX IMVI melanoma 72.4% | SK-MEL-28 melanoma 113% | EKVX NSCLC 57.4% | SN12C renal 71% | UO-31 renal 50.5% | TK-10 renal 27.6% | ACHN renal 41.2% | CAKI-1 renal 69.1% | A498 renal 81.2% | CCRF-CEM leukemia 82.3% | MOLT-4 leukemia 68.5%

C/C(=C(/c1ccc(Cl)cc1)c1ccc(OCCN2CCCCC2)cc1)c1ccccc1
active: HT29 colon 3.98%
inactive: HCT-15 colon 24.8% | SNB-75 CNS 90.7% | SNB-19 CNS 86.7% | U251 CNS 66.5% | PC-3 prostate 66.8% | SK-MEL-5 melanoma 62% | UACC-62 melanoma 64.9% | LOX IMVI melanoma 59.9% | SK-MEL-28 melanoma 91.5% | EKVX NSCLC 70.7% | SN12C renal 77% | UO-31 renal 59.7% | TK-10 renal 94.1% | ACHN renal 103% | CAKI-1 renal 89.4% | A498 renal 80.3% | CCRF-CEM leukemia 60.6% | MOLT-4 leukemia 83.4%

N#Cc1c(-c2ccc(Cl)cc2)csc1NC(=O)Nc1cccc(C(F)(F)F)c1
inactive: HCT-15 colon 11.7% | HT29 colon 13% | SNB-75 CNS 29.3% | SNB-19 CNS 12.1% | PC-3 prostate 11.1% | SK-MEL-5 melanoma 22.4% | UACC-62 melanoma 12.5% | SK-MEL-28 melanoma 14.3% | EKVX NSCLC 17.3% | TK-10 renal 20.1% | CAKI-1 renal 27.8% | A498 renal 13.8% | CCRF-CEM leukemia 14.1%
active: U251 CNS 6.02% | LOX IMVI melanoma 5.9% | SN12C renal -17.2% | UO-31 renal -2.89% | ACHN renal 1.09% | MOLT-4 leukemia 7.5%

C[C@@H](Oc1cc(-c2cnn(C3CCNCC3)c2)cnc1N)c1c(Cl)ccc(F)c1Cl
active: HCT-15 colon -5.99% | HT29 colon -49.4% | SNB-75 CNS -67.7% | SNB-19 CNS 3.67% | U251 CNS -71.9% | PC-3 prostate -5.54% | SK-MEL-5 melanoma -99.8% | UACC-62 melanoma -83.5% | LOX IMVI melanoma -90.8% | SK-MEL-28 melanoma -84.7% | EKVX NSCLC 0.0738% | SN12C renal -41% | UO-31 renal -73.4% | TK-10 renal -36.2% | ACHN renal -45.9% | CAKI-1 renal -64.1% | A498 renal -68.3% | CCRF-CEM leukemia -19.5% | MOLT-4 leukemia -34.5%

O=C(O)c1ccc(Nc2ncc3c(n2)-c2ccc(Cl)cc2C(c2c(F)cccc2F)=NC3)cc1
inactive: HCT-15 colon 50.5% | HT29 colon 30.2% | SNB-75 CNS 48.8% | SNB-19 CNS 54.6% | U251 CNS 42.5% | PC-3 prostate 51.3% | SK-MEL-5 melanoma 60.6% | UACC-62 melanoma 51.6% | LOX IMVI melanoma 33% | SK-MEL-28 melanoma 75.1% | EKVX NSCLC 80.1% | SN12C renal 62.8% | UO-31 renal 41.8% | TK-10 renal 40.1% | ACHN renal 49% | CAKI-1 renal 47.6% | A498 renal 25.3% | CCRF-CEM leukemia 36.6% | MOLT-4 leukemia 44.6%

COc1cc(N2CCC(N(C)C)CC2)ccc1Nc1ncc(Cl)c(Nc2ccccc2P(C)(C)=O)n1
active: HCT-15 colon 7.34% | HT29 colon -4.74% | SNB-75 CNS -82.5% | U251 CNS 5.24% | LOX IMVI melanoma -60.3% | SN12C renal 1.55% | UO-31 renal -81.2% | TK-10 renal -43.9% | ACHN renal 1.69% | CAKI-1 renal -60.9% | A498 renal -70%
inactive: SNB-19 CNS 14.9% | PC-3 prostate 26% | SK-MEL-5 melanoma 16.5% | UACC-62 melanoma 16% | SK-MEL-28 melanoma 49.4% | EKVX NSCLC 20% | CCRF-CEM leukemia 10.4% | MOLT-4 leukemia 13.4%

COc1cc(Nc2c(C#N)cnc3cc(OCCCN4CCN(C)CC4)c(OC)cc23)c(Cl)cc1Cl
active: UACC-62 melanoma 9.83%
inactive: HCT-15 colon 57.5% | HT29 colon 10.3% | SNB-75 CNS 87.6% | SNB-19 CNS 70.4% | U251 CNS 65% | PC-3 prostate 84.7% | SK-MEL-5 melanoma 62.5% | LOX IMVI melanoma 33.1% | SK-MEL-28 melanoma 19.3% | EKVX NSCLC 54.9% | SN12C renal 51.9% | UO-31 renal 38.1% | TK-10 renal 29.8% | ACHN renal 27.3% | CAKI-1 renal 31% | A498 renal 78.3% | CCRF-CEM leukemia 38.9% | MOLT-4 leukemia 33.3%

COc1ccc(-c2cc3c(C)nc(N)nc3n(C3CCC(OCCO)CC3)c2=O)cn1 (centres undefined)
active: HCT-15 colon 3.45% | HT29 colon 1.24% | SNB-75 CNS -50.6% | SNB-19 CNS -7.7% | U251 CNS -13.8% | PC-3 prostate 5.19% | SK-MEL-5 melanoma -77.3% | UACC-62 melanoma -52.5% | LOX IMVI melanoma -55.5% | SK-MEL-28 melanoma -29.4% | EKVX NSCLC -4.74% | SN12C renal 7.14% | UO-31 renal -33.8% | TK-10 renal -43.4% | ACHN renal -10.3% | CAKI-1 renal -43.4% | A498 renal -55.8% | MOLT-4 leukemia 8.49%
inactive: CCRF-CEM leukemia 14.6%

O=c1[nH]ccc2c(S(=O)(=O)N3CCCNCC3)cccc12
inactive: HCT-15 colon 93.3% | HT29 colon 82.2% | SNB-75 CNS 54.6% | SNB-19 CNS 97.4% | U251 CNS 101% | PC-3 prostate 86.9% | SK-MEL-5 melanoma 109% | UACC-62 melanoma 70.1% | LOX IMVI melanoma 90.6% | SK-MEL-28 melanoma 67% | EKVX NSCLC 65.4% | SN12C renal 69.2% | UO-31 renal 40.6% | TK-10 renal 26% | ACHN renal 41.7% | CAKI-1 renal 55.5% | A498 renal 36.3% | CCRF-CEM leukemia 89.1% | MOLT-4 leukemia 84.9%

COc1ccc(S(=O)(=O)N(C(C)=O)c2ccccc2/C=C/c2cc[n+]([O-])cc2)cc1
active: HT29 colon 1.49% | SNB-75 CNS 4.75% | U251 CNS 9.19% | SK-MEL-5 melanoma 7.61% | A498 renal 1.32%
inactive: HCT-15 colon 17.9% | SNB-19 CNS 25.4% | PC-3 prostate 17.9% | UACC-62 melanoma 37.1% | LOX IMVI melanoma 18% | SK-MEL-28 melanoma 45.4% | EKVX NSCLC 31.8% | SN12C renal 32.4% | UO-31 renal 50% | TK-10 renal 49.2% | ACHN renal 42.5% | CAKI-1 renal 32.7% | CCRF-CEM leukemia 16.4% | MOLT-4 leukemia 22.5%

O=c1sn(-c2cccc3ccccc23)c(=O)n1Cc1ccccc1
inactive: HCT-15 colon 104% | HT29 colon 100% | SNB-75 CNS 105% | SNB-19 CNS 101% | U251 CNS 97.1% | PC-3 prostate 89.9% | SK-MEL-5 melanoma 104% | UACC-62 melanoma 92.6% | LOX IMVI melanoma 99.9% | SK-MEL-28 melanoma 114% | EKVX NSCLC 108% | SN12C renal 94.8% | UO-31 renal 86.3% | TK-10 renal 95.5% | ACHN renal 106% | CAKI-1 renal 99% | A498 renal 102% | CCRF-CEM leukemia 64.9% | MOLT-4 leukemia 39.1%

CC/C(=C(/c1ccc(Cl)cc1)c1ccc(OCCN2CCCCC2)cc1)c1ccc(Cl)cc1
inactive: HCT-15 colon 57.1% | HT29 colon 23% | SNB-75 CNS 85.7% | SNB-19 CNS 85.7% | U251 CNS 62.3% | PC-3 prostate 63.7% | SK-MEL-5 melanoma 86.9% | UACC-62 melanoma 97% | LOX IMVI melanoma 82.2% | SK-MEL-28 melanoma 98.5% | EKVX NSCLC 57.4% | SN12C renal 76.5% | UO-31 renal 58.8% | TK-10 renal 90.8% | ACHN renal 91.2% | CAKI-1 renal 74.4% | A498 renal 94% | CCRF-CEM leukemia 50.6% | MOLT-4 leukemia 69.2%

CCN(CC)CCNC(=O)c1c(C)[nH]c(/C=C2\C(=O)Nc3ccc(F)cc32)c1C
inactive: HCT-15 colon 11% | SNB-75 CNS 18.2% | PC-3 prostate 21.6% | EKVX NSCLC 17.8% | SN12C renal 26% | TK-10 renal 27.1% | CAKI-1 renal 17.5% | A498 renal 47.4% | MOLT-4 leukemia 17%
active: HT29 colon -53.9% | SNB-19 CNS 9.51% | U251 CNS -79.3% | SK-MEL-5 melanoma -98% | UACC-62 melanoma -63.6% | LOX IMVI melanoma -81.9% | SK-MEL-28 melanoma -69.1% | UO-31 renal 7.88% | ACHN renal -12.8% | CCRF-CEM leukemia 7.54%

FC(F)c1nc2ccccc2n1-c1nc(N2CCOCC2)nc(N2CCOCC2)n1
active: HCT-15 colon 9.28% | HT29 colon 2.81% | SNB-75 CNS -48% | U251 CNS 4.05% | PC-3 prostate 7.59% | SK-MEL-5 melanoma -41.8% | UACC-62 melanoma -50% | LOX IMVI melanoma -17.9% | SK-MEL-28 melanoma -31% | EKVX NSCLC 2.75% | SN12C renal 8.54% | UO-31 renal -26.2% | TK-10 renal -27.9% | ACHN renal -8.61% | CAKI-1 renal -11% | A498 renal -82.4% | CCRF-CEM leukemia 8.99% | MOLT-4 leukemia 1.48%
inactive: SNB-19 CNS 10.5%

— PubChem BioAssay (NCI)
